Source: the supplement of paper PMC10849652
About 7,900 targets were measured; listed, in parts, are those with a hit and a random draw of the rest. About 0.6% of all pairs of compound and target were hits. Values without a mark were called inactive.

Assays:
Test in all cases: log2 fold change, soluble protein after heating vs DMSO (PISA); higher = thermal stabilisation; K562 cells, 10 uM, 30 min; active = over 0.2 and 3.5 SD of the protein, either way, in both replicates (recomputed)
bafetinib = compound: Cc1ccc(NC(=O)c2ccc(CN3CC[C@H](N(C)C)C3)c(C(F)(F)F)c2)cc1Nc1nccc(-c2cncnc2)n1 [bafetinib]
Outline: (§1)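 K562 cells at 2×10^6 cells/mL were treated for 30 min with 10 μM compound, and aliquots were heated for 3 min over 48°C-58°C before pooling. Extraction used PBS with 0.5% NP-40 at 4°C, and soluble protein was the supernatant after 21,000xg for 90 min, measured by TMTpro 16plex LC-MS/MS with channel sums equalised. Thermal stability values, relative to control samples and from duplicates, are log2 fold changes.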

nilotinib = compound: Cc1cn(-c2cc(NC(=O)c3ccc(C)c(Nc4nccc(-c5cccnc5)n4)c3)cc(C(F)(F)F)c2)cn1 [nilotinib]
Outline: as §1

[1] = compound: Cc1nc(Nc2n[nH]c3c2CN(C(=O)N[C@H](CN(C)C)c2ccccc2)C3(C)C)c2sccc2n1
Outline: as §1

dasatinib = compound: Cc1nc(Nc2ncc(C(=O)Nc3c(C)cccc3Cl)s2)cc(N2CCN(CCO)CC2)n1 [dasatinib]
Outline: as §1

[2] = compound: Cc1ncc(-c2ccnc(Nc3ccc(S(C)(=O)=O)cc3)n2)n1C(C)C
Outline: as §1

[3] = compound: Cn1cc(-c2ccc3c(c2)CCN3C(=O)Cc2cccc(C(F)(F)F)c2)c2c(N)ncnc21
Outline: as §1

[4] = compound: Cn1cc(-c2ccc3nnc(C(F)(F)c4ccc5ncccc5c4)n3n2)cn1
Outline: as §1

tipifarnib = compound: Cn1cncc1[C@@](N)(c1ccc(Cl)cc1)c1ccc2c(c1)c(-c1cccc(Cl)c1)cc(=O)n2C [tipifarnib]
Outline: as §1

mubritinib = compound: FC(F)(F)c1ccc(/C=C/c2nc(COc3ccc(CCCCn4ccnn4)cc3)co2)cc1 [mubritinib]
Outline: as §1

[5] = compound: NC(=O)Nc1cc(-c2cccc(F)c2)sc1C(=O)N[C@H]1CCCNC1
Outline: as §1

[6] = compound: NC(=O)c1cnc(N[C@@H]2CCCC[C@@H]2N)nc1Nc1cccc(-n2nccn2)c1
Outline: as §1

[7] = compound: NC1(c2ccc(-c3nc4ccn5c(=O)[nH]nc5c4cc3-c3ccccc3)cc2)CCC1
Outline: as §1

[8] = compound: NCC(=O)Nc1ccc(-n2nc(C(F)(F)F)cc2-c2ccc3c(ccc4ccccc43)c2)cc1
Outline: as §1

entinostat = compound: Nc1ccccc1NC(=O)c1ccc(CNC(=O)OCc2cccnc2)cc1 [entinostat]
Outline: as §1

citarinostat = compound: O=C(CCCCCCNC(=O)c1cnc(N(c2ccccc2)c2ccccc2Cl)nc1)NO [citarinostat]
Outline: as §1

silmitasertib = compound: O=C(O)c1ccc2c(c1)nc(Nc1cccc(Cl)c1)c1ccncc12 [silmitasertib]
Outline: as §1

[9] = compound: O=C1NC(=O)C(c2cnc3ccccn23)=C1c1cn2c3c(cc(F)cc13)CN(C(=O)N1CCCCC1)CC2
Outline: as §1

[10] = compound: c1cc(OCCN2CCCCC2)cc(-c2n[nH]c3ccc(-c4nnc[nH]4)cc23)c1
Outline: as §1

[11] = compound: Cc1cccc(CC(=O)N2CCc3c2ccc(-c2cn(C)c4ncnc(N)c24)c3F)n1
Outline: as §1

vorinostat = compound: O=C(CCCCCCC(=O)Nc1ccccc1)NO [vorinostat]
Outline: as §1

Sequence of UniProt Q86UA6 (Q86UA6 whole entry, looked up): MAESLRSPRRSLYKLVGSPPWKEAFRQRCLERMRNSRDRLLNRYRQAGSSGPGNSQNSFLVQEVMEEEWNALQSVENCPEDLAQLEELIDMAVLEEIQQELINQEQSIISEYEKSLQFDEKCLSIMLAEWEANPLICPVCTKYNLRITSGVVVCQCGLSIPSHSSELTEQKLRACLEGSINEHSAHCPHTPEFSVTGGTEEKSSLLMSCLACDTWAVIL
Sequence of UniProt Q96LZ7 (Q96LZ7 whole entry, looked up): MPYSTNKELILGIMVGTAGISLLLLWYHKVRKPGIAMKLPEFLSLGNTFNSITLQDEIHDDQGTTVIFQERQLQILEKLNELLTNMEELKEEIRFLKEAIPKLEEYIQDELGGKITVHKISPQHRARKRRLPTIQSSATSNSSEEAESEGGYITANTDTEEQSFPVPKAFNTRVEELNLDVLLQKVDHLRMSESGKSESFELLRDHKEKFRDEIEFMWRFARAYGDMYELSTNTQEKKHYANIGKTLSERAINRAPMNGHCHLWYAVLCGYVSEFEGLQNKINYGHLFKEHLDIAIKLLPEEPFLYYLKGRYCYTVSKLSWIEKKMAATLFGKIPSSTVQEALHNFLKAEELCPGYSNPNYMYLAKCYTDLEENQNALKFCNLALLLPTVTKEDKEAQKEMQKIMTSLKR
Sequence of UniProt O43819 (O43819 whole entry, looked up): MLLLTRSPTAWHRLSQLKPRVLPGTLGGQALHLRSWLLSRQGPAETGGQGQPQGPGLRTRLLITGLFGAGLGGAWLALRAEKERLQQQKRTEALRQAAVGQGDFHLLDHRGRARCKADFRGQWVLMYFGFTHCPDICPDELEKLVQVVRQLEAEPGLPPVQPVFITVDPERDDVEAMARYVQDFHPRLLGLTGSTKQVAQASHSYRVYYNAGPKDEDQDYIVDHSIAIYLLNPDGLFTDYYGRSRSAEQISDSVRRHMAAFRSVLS
Sequence of UniProt Q6R327 (Q6R327 whole entry, looked up): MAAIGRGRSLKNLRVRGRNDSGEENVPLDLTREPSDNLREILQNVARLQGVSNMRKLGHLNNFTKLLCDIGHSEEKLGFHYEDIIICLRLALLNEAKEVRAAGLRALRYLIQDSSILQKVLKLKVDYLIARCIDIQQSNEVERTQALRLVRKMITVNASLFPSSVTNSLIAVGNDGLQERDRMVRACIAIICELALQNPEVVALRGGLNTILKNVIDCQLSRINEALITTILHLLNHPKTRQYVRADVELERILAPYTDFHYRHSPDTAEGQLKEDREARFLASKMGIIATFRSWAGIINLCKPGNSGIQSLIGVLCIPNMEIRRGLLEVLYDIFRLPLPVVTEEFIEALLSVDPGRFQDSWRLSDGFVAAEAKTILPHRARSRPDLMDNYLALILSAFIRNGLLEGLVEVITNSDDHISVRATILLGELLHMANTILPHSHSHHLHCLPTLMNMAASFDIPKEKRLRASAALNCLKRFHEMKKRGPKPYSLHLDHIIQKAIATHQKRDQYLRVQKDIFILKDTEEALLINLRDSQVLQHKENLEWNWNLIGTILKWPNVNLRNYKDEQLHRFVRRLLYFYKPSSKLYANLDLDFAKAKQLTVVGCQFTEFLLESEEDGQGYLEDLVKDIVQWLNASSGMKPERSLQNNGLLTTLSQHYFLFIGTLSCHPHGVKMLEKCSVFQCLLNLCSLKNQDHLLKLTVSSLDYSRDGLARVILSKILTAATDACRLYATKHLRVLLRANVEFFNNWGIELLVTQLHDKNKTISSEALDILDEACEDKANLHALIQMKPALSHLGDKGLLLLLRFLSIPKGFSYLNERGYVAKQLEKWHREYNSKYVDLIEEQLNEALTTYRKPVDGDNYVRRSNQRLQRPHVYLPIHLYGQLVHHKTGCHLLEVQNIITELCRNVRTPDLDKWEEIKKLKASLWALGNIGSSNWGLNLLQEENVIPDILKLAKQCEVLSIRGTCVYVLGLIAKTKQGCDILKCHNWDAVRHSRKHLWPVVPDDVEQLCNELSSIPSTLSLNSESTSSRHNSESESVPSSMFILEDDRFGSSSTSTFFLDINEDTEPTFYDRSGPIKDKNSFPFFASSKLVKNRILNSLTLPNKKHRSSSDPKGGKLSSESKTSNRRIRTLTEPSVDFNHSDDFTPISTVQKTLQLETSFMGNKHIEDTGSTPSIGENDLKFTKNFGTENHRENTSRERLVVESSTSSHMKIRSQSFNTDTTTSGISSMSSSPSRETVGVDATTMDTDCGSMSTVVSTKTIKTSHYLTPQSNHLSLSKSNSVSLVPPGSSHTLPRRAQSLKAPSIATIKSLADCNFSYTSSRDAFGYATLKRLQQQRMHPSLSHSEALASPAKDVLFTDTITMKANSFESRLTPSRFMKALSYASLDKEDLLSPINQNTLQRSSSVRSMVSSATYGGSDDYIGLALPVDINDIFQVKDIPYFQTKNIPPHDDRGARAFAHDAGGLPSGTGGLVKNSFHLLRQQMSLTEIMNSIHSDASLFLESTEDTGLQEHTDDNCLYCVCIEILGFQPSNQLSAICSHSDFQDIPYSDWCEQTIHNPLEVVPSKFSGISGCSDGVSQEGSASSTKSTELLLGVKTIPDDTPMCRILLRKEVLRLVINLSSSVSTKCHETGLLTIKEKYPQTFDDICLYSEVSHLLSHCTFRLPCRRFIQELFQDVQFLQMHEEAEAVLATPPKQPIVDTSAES
Sequence of UniProt A1X283 (A1X283 whole entry, looked up): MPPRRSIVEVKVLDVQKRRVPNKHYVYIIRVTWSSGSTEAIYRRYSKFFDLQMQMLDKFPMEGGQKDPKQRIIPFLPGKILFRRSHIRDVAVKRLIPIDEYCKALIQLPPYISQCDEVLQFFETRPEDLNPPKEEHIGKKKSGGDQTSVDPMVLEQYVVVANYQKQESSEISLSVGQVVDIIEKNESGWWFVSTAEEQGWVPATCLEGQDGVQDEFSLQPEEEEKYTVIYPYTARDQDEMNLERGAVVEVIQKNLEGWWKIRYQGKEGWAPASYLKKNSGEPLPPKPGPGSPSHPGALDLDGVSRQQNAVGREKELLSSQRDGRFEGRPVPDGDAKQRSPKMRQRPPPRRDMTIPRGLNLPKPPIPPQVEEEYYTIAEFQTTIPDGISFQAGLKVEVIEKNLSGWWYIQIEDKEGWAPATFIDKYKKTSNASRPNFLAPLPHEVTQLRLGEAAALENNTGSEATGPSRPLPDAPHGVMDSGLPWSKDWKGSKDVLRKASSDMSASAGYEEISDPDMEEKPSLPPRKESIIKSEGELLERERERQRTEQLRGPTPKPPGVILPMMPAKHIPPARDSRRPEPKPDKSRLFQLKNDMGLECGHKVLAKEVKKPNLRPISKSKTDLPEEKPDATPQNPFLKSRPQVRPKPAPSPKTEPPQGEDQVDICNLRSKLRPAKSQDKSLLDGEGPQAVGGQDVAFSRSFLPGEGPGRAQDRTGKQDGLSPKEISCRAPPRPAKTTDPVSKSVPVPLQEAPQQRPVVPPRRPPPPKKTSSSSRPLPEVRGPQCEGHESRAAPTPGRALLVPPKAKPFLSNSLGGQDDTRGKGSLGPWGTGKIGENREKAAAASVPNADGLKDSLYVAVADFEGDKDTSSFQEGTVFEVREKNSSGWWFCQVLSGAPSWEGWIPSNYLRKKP
Sequence of UniProt Q86X27 (Q86X27 whole entry, looked up): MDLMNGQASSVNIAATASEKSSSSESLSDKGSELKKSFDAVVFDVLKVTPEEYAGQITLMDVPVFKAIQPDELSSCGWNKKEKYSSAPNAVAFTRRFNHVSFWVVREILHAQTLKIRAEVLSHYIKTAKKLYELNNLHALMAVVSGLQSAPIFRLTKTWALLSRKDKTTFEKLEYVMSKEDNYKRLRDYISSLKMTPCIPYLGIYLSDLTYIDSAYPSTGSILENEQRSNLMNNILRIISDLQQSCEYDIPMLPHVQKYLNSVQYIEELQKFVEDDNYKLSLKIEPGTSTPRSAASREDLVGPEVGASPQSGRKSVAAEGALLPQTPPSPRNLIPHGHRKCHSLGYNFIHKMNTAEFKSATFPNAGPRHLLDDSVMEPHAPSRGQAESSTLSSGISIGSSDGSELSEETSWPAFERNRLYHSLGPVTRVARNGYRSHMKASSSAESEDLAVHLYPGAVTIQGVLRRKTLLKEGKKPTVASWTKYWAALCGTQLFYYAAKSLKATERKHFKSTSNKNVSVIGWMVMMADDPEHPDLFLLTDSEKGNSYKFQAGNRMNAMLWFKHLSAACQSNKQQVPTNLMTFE
Sequence of UniProt P60903 (P60903 whole entry, looked up): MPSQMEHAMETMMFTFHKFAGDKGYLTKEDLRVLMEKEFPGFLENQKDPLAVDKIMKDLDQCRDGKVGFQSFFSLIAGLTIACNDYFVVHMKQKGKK
Sequence of UniProt O75056 (O75056 whole entry, looked up): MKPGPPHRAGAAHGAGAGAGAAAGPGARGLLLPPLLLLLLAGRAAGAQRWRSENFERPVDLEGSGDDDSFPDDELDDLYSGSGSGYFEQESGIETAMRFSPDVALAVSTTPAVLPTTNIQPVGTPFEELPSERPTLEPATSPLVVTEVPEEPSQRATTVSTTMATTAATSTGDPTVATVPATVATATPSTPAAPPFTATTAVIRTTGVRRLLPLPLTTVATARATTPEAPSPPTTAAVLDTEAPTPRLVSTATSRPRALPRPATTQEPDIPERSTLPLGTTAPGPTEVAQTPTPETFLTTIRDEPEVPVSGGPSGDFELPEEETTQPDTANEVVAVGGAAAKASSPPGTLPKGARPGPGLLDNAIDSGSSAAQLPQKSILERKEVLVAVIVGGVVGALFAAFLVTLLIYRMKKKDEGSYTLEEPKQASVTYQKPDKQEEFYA
Sequence of UniProt Q9H4P4 (Q9H4P4 whole entry, looked up): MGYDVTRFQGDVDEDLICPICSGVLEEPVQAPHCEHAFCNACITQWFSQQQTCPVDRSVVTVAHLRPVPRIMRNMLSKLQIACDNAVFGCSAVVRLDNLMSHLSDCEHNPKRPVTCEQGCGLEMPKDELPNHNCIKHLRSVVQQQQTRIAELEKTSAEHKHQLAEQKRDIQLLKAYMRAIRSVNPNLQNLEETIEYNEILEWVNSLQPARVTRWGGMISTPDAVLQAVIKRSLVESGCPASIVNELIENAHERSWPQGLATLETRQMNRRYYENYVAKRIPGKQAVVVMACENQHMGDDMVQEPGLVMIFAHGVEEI

Target	log2 fold change (bafetinib)	log2 fold change (nilotinib)	log2 fold change [1]	log2 fold change (dasatinib)	log2 fold change [2]	log2 fold change [3]	log2 fold change [4]	log2 fold change (tipifarnib)	log2 fold change (mubritinib)	log2 fold change [5]	log2 fold change [6]	log2 fold change [7]	log2 fold change [8]	log2 fold change (entinostat)	log2 fold change (citarinostat)	log2 fold change (silmitasertib)	log2 fold change [9]	log2 fold change [10]	log2 fold change [11]	log2 fold change (vorinostat)
SCAMP2 (UniProt H3BUB6)	-0.226	-0.056	0.03	0	-0.069	0.062	0.095	0.188	0.023	-0.31	-0.392	0.021	-0.311	-0.175	-0.364	0.129	-0.267	-0.118	–	–
RABGAP1L isoform 5 (UniProt Q5R372)	-0.031	0.112	-0.003	-0.054	-0.047	-0.002	–	0.073	0.036	-0.246	-0.094	-0.021	–	-0.051	–	0.106	-0.315 (active)	–	–	–
SIK3 (UniProt H0Y4E8)	–	-0.053	-0.179	-0.037	0.003	-0.016	0	0.251	-0.035	-0.022	0.08	-0.22	-0.038	-0.075	-0.053	0.054	–	-0.098	-0.122	-0.053
RAPGEF4 (UniProt Q8WZA2)	-0.075	–	–	0.088	–	0.201	–	–	0.038	-0.095	-0.13	-0.054	-0.04	-0.003	0.161	0.125	-0.279	0.127	–	–
SCO2 (UniProt O43819)	-0.058	–	–	-0.042	–	0.107	0.039	0.014	-0.035	-0.598 (active)	-0.078	0.015	0.006	-0.266	-0.001	-0.078	-0.092	0.118	-0.014	0.011
RUFY3 isoform 3 (UniProt Q7L099)	–	-0.16	0.045	-0.271	0.052	0.024	0.134	-0.116	0.043	-0.032	-0.022	-0.05	-0.014	0.143	0.089	0.1	–	0.013	-0.018	0.071
RBM6 (UniProt P78332)	–	0.062	-0.109	0.025	-0.194	-0.052	–	0.028	-0.072	0.099	-0.06	0.222	–	-0.317	–	0.017	–	–	-0.048	-0.012
RPS3A (UniProt D6R9B6)	–	–	–	0.155	–	–	–	–	–	-0.41	-0.391	–	–	-0.234	–	–	–	–	–	–
RMDN2 isoform 2 (UniProt Q96LZ7)	–	-0.556	0.661	–	-0.115	–	-0.104	–	-0.231	–	–	-0.018	0.116	–	–	-0.275	–	–	–	–
RALGPS2 (UniProt Q86X27)	-0.072	–	–	-0.011	–	0.043	–	–	-0.198	–	0.258	-0.08	0.175	–	0.219	0.089	0.34	-0.153	-0.001	0.074
SAP30 (UniProt O75446)	–	0.083	0.01	-0.008	0.006	-0.073	–	0.068	-0.118	0.043	0.032	0.044	0.287	0.165	–	0.106	0.047	–	0.076	0.307
RBMY1E (UniProt A6NEQ0)	-0.041	0.009	-0.038	–	0.026	0.29	-0.164	-0.016	0.192	–	–	-0.246	–	–	0.063	-0.156	–	-0.081	0.219	0.07
RNF26 (UniProt Q9BY78)	0.083	–	–	–	–	–	-0.011	–	–	–	–	–	-0.161	–	–	–	–	–	0.111	-0.094
RAF1 isoform 2 (UniProt P04049)	-0.062	–	–	-0.191	–	0.181	-0.144	-0.185	-0.286	-0.208	-0.012	0.086	-0.017	-0.033	-0.037	-0.033	-0.13	-0.133	-0.168	0.069
SERINC1 (UniProt Q9NRX5)	-0.135	0.121	0.081	-0.034	-0.064	–	0.054	-0.112	0.057	-0.061	-0.241	0.004	-0.174	-0.009	0.088	0.197	0.032	0.022	–	–
RPS3 (UniProt E9PJN9)	–	–	–	-0.207	–	–	-0.159	–	–	–	–	–	–	–	0	–	–	-0.048	0.076	0.2
RBM26 isoform 3 (UniProt Q5T8P6)	–	–	–	–	–	–	–	–	–	-0.079	-0.046	–	–	0.103	–	–	–	–	–	–

Target	log2 fold change (bafetinib)	log2 fold change (nilotinib)	log2 fold change [1]	log2 fold change (dasatinib)	log2 fold change [2]	log2 fold change [3]	log2 fold change [4]	log2 fold change (tipifarnib)	log2 fold change (mubritinib)	log2 fold change [5]	log2 fold change [6]	log2 fold change [7]	log2 fold change [8]	log2 fold change (entinostat)	log2 fold change (citarinostat)	log2 fold change (silmitasertib)	log2 fold change [9]	log2 fold change [10]	log2 fold change [11]	log2 fold change (vorinostat)
SDHAF4 (UniProt Q5VUM1)	-0.078	-0.043	-0.003	0.034	0.056	0.077	–	-0.041	0.03	-0.016	0.07	-0.111	–	-0.021	0.076	0.04	0.005	0.108	–	–
RNF220 isoform 3 (UniProt Q5VTB9)	–	–	–	–	–	–	–	-0.282	–	–	0.115	–	–	–	–	–	–	–	–	–
RPS6KA5 (UniProt O75582)	–	–	–	–	–	–	-0.098	-0.07	-0.171	–	–	-0.138	–	–	-0.101	0.045	-0.088	0.092	–	–
RAB3IL1 (UniProt E9PK89)	-0.053	-0.007	-0.189	–	-0.101	0.258	0.056	-0.035	–	0.062	0.11	–	0.018	-0.023	0.049	–	-0.234	0.016	0.01	0.112
RICTOR isoform 3 (UniProt Q6R327)	–	-0.102	0.176	-0.044	-0.023	–	–	-0.052	–	0.075	0.054	–	–	0.044	0.066	–	0.289	-0.155	0.141	0.211
SAFB2 (UniProt K7EQU4)	-0.053	0.155	0.162	–	-0.113	–	–	–	–	–	–	–	–	–	–	–	0.007	–	–	–
SH2D1B (UniProt O14796)	–	-0.421	-0.319	-1.18 (active)	0.005	-0.358	-0.069	0.045	-0.187	-1.1 (active)	0.04	-0.135	-0.024	0.055	0.413	-0.111	-0.018	-0.062	0.018	0.101
SEMG2 (UniProt Q02383)	-0.089	-0.083	0.056	–	0.003	0.008	–	–	-0.044	-0.013	0.046	0.651	–	0.033	0.066	0.001	0.051	-0.067	0.016	-0.073
RBM48 isoform 2 (UniProt Q5RL73)	0.118	0.13	-0.006	–	-0.034	0.047	-0.457	0.127	–	-0.334	-0.008	–	–	0.262	–	–	0.029	–	-0.012	0.005
SLC12A5 (UniProt Q9H2X9)	0.009	–	–	-0.034	–	0.002	–	0.117	-0.001	-0.111	-0.077	-0.064	-0.043	-0.05	0.129	0.05	-0.032	-0.062	–	–
RPS19 (UniProt M0R2L9)	–	0.116	0	–	-0.267	–	–	-0.126	0.229	–	-0.159	0.453	–	–	–	-0.634	–	–	–	–
SDC3 (UniProt O75056)	–	-0.004	0.07	0.073	-0.036	-0.019	–	–	–	0.044	-0.016	–	0.026	0.035	0.354	–	0.09	0.174	0.419	0.211
RPAIN isoform 8 (UniProt Q86UA6)	-0.064	–	–	-0.043	–	-0.022	-0.142	-0.042	–	-0.017	-0.044	–	-0.093	0.014	–	–	-0.012	–	–	–
RAD50, A0A494C0Y7	-0.022	–	–	0.028	–	-0.012	0.016	0.058	0.167	-0.032	-0.159	-0.28	-0.175	-0.103	0.095	0.103	–	-0.279	-0.249	-0.086
RNF41 (UniProt Q9H4P4)	-0.09	–	–	–	–	–	–	–	–	–	0.082	–	–	–	0.044	–	–	-0.018	–	–
SH3PXD2B (UniProt A1X283)	-0.954 (active)	-0.124	0.129	–	-0.152	0.024	–	–	0	0.066	0.248	-0.082	0.052	-0.056	0.032	-0.108	0.009	0.026	-0.058	-0.128
S100A10 (UniProt P60903)	-0.026	0.072	-0.057	–	-0.016	0.146	–	0.131	–	0.3	0.283	–	–	0.189	0.333	–	–	0.792 (active)	-0.035	-0.023
